High-throughput results: PubChem BioAssay, The Scripps Research Institute Molecular Screening Center
FBW7 activator – human FBW7 E3 ligase activation, primary screen; Q969H0; AlphaScreen FBW7–phospho-cyclin E peptide binding, activator screen; normalized activity (activation), % at 26.1 µM; 650,000 tested, 0.13% active; in the data active = normalized activity above about 1.9%;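 also: purified mutant Fbw7 with reduced substrate affinity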
MITF inh – human MITF inhibition, primary screen; AID 1259374; inhibition, % at 2.6 µM; AlphaScreen MITF homodimerization, bead proximity signal; 650,000 tested, 0.91% active; in the data active = inhibition above about 50%
Target sequence (O75030 whole entry, looked up): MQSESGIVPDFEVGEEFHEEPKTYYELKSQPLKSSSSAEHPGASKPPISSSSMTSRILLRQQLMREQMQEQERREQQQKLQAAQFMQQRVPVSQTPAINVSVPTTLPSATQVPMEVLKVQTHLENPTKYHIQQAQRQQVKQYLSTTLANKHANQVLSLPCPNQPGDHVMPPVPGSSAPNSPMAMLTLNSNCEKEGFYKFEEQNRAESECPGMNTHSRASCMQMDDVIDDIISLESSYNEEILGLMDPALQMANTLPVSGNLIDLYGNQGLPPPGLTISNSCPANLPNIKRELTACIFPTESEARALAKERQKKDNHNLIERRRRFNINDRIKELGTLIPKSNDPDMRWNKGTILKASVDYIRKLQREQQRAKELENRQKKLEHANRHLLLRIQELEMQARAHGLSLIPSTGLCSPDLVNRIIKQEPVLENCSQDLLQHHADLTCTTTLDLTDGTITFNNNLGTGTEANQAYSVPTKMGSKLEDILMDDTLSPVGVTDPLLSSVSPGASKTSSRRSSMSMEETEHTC
TEAD-YAP inh – TEAD-YAP interaction inhibition; HEK-TIYL cells, TEAD-Gal4/YAP UAS-luciferase luminescence; inhibition, % at 9.12 µM; 640,000 tested, 1.4% active; in the data active = inhibition above about 32%
GPR151 ag – activates the human receptor GPR151 | 650,000 tested, 1% active | PathHunter beta-arrestin GPR151 cells, luminescence | Q8TDV0 | AID 1508602 | activation, % at 11.2 µM; in the data active = activation above about 4.9%
Of the large screens only hits and unclear results are named; the others gave an inactive call. Hits are enriched below; roughly 3.5% of the tested compounds scored in any of these assays.

Cc1ccccc1OCC(=O)N/N=C/c1ccc(F)cc1	none
O=C(Oc1ccc([N+](=O)[O-])cc1)c1ccc2c(c1)C(=O)N(c1cccc3ccccc13)C2=O	none
O=C(NC1CCCCC1)C(c1ccncc1)N(C(=O)C(F)(F)F)c1ccccc1F (stereo not drawn)	none
COC(=O)c1cccc(NS(=O)(=O)c2ccc(C)cc2)c1	TEAD-YAP inh 53
CCCn1c(=S)[nH]c2cc(C(=O)N(CC)CCO)ccc2c1=O	none
CC(C)NC(=O)c1cccc2cc[nH]c12	none
Cc1ccc(-c2cn3ccccc3n2)cc1C	TEAD-YAP inh 58.9
N#Cc1c(SCc2ccccc2Cl)nsc1SCc1ccccc1Cl	none
CC(C)(C)CC(C)(C)NC(=O)c1ccccc1[N+](=O)[O-]	none
Cc1ccc(S(=O)(=O)Nc2ccccc2C(=O)Nc2ccc(-c3nc4ccccc4o3)cc2)cc1	TEAD-YAP inh 39
COCCNc1ccc2ncc(-c3ccccc3F)n2n1	TEAD-YAP inh 49
Cc1ccc(NC(=O)C2C3C=CC4(O3)C2C(=O)N(CCCN2CCN(Cc3ccccc3)CC2)C4C(=O)NC2CCCCC2)cc1Cl (stereo not drawn)	none
O=C1NC(=O)N(Cc2ccco2)C(=O)/C1=C/c1ccc(N2CCOCC2)cc1	MITF inh 73
CC(/C=N/NC(=O)COc1cccc(C)c1)=C\c1ccccc1	none
CC(=O)c1c(C)n(-c2ccc(N(C)C)cc2)c2ccc(O)cc12	TEAD-YAP inh 40
COC(=O)C1=CN(CC2CCCO2)C=C(C(=O)OC)C1c1cccc(O)c1 (stereo not drawn)	none
Cn1c(=O)c2ncn(CC(=O)NN=Cc3ccccc3C(=O)O)c2n(C)c1=O	none
CCOC(=O)c1[nH]c(C)c(C(=O)/C=C/c2ccc(N(C)C)c([N+](=O)[O-])c2)c1C	TEAD-YAP inh 49.7
Cn1cc(-c2ccnc(NC(=O)Cc3ccc(F)cc3)c2)cn1	TEAD-YAP inh 48.5
Cc1cc2nc(C3CCCCN3C(=O)CCc3c(C)noc3C)[nH]c2cc1C (stereo not drawn)	none
Oc1ccc(CCNc2nc(Nc3ccc4ncccc4c3)nc3c2ncn3-c2ccccc2)cc1	TEAD-YAP inh 46
CC1=C(C(=O)Nc2ccccc2F)C(c2ccsc2)C2=C(CC(C)(C)CC2=O)N1 (stereo not drawn)	TEAD-YAP inh 54.7
CC(NC(=O)Nc1cccc(Cl)c1)C(c1cccs1)N1CCN(C)CC1 (stereo not drawn)	none
COc1ccc(-c2nnc(SCC(=O)NC(=O)NCc3ccccc3)o2)cc1OC	none
CN1C(C(=O)NC2CCCC2)CC(c2cccs2)NS1(=O)=O (stereo not drawn)	none
CCCOC(=O)c1ccc(N2C(=O)c3cccc4cc(Br)cc(c34)C2=O)cc1	none
COc1ccc(CC(=O)Nc2cc(NC(=O)c3cccs3)ccc2C)cc1OC	TEAD-YAP inh 32.4
O=C(CSc1nnc2ccc(-c3ccccc3)nn12)NCc1ccccc1	TEAD-YAP inh 41
C=CCSc1ncccc1C(=O)NCc1ccc2c(c1)OCO2	none
CC1=C(C(=O)OCc2ccccc2)C(c2ccc(O)c([N+](=O)[O-])c2)C2=C(CC(c3ccccc3)CC2=O)N1 (stereo not drawn)	TEAD-YAP inh 44
O=C(Nc1ccc(Cl)c(Cl)c1)c1cccc(C(=O)Nc2ccc(Cl)c(Cl)c2)c1	none
CCN(CC)c1ncc(-c2ccc(F)cc2)cn1	none
O=C(c1cccs1)N(CCCn1ccnc1)c1nc2c(F)cc(F)cc2s1	none
CCN1/C(=C/C(=C(C#N)C#N)C(F)(F)F)C=Cc2ccccc21	none
COc1ccc(OC)c(/C=C(\NC(=O)c2ccccc2)C(=O)N/N=C/c2cccc(O)c2)c1	FBW7 activator 2.5
CCOc1ccc(-n2c(=O)c3sccc3n(CC(=O)N(CC)CC)c2=O)cc1	none
O=C(CSc1nc2ccccc2[nH]1)Nc1ccc(Cl)cc1O	TEAD-YAP inh 35
COC(=O)c1ccc(C)c(NS(=O)(=O)c2ccc3ccccc3c2)c1	TEAD-YAP inh 53
O=c1[nH]nc(SCc2cccc(Oc3ccccc3)c2)c(=S)[nH]1	none
O=C(Nc1nc(-c2ccccc2)c(C(=O)c2ccccc2)s1)c1cc(Cl)ccc1[N+](=O)[O-]	none
Fc1ccc(CSc2nn3cnnc3s2)cc1	TEAD-YAP inh 58.0
CN(C(=O)Cn1ncc2c1-c1ccccc1OC2)c1cccc(Cl)c1	none
Cc1cc(NC(=O)Cn2nc(C(=O)N3CCOCC3)cc2C)c2ccccc2n1	none
CCOc1cccc(OCCCNC(C)CC)c1 (stereo not drawn)	none
CC1(C)Cc2ccccc2-c2[nH][nH]c(=O)c21	TEAD-YAP inh 37
O=C1NC(=S)S/C1=C\c1ccc(-c2ccc(C(=O)O)cc2)o1	none
Cc1nc2scc(C)n2c1C(=O)NC1CCC1	FBW7 activator 1.9
Cc1ccccc1C(=O)/C(C#N)=N/Nc1c(C)n(C)n(-c2ccccc2)c1=O	MITF inh 70
CC12OC1C(=O)C1C3C=CC(C3)C1C2=O (stereo not drawn)	none
O=C(Nc1cc(Cl)ccc1Cl)c1cc(Br)cc(Br)c1O	TEAD-YAP inh 34
CCOc1ccccc1C1CC(=O)NC2=C1C(=O)CCC2 (stereo not drawn)	TEAD-YAP inh 40.5
CCN(CC)c1ccc(/C=c2/sc3nc4ccccc4n3c2=O)cc1	TEAD-YAP inh 45.9
NC(=O)c1ccc2c(c1)CC(c1nc3ccc(-c4ccnc(N)n4)cc3[nH]1)CO2 (stereo not drawn)	none
Cc1ccc(-c2cnn3c(N4CCCCC4CCO)ccnc23)cc1C (stereo not drawn)	none
COc1ccccc1N1CCN(C(=O)c2cc(Br)cc(Br)c2)CC1	TEAD-YAP inh 58.4
Clc1cccc(-c2cnc3ccc(NC4CCOCC4)nn23)c1	TEAD-YAP inh 34
CC1CCN(C(=O)Oc2ccccc2)CC1	none
c1csc(CNc2ccc(-c3nc4ccccc4s3)cc2)c1	TEAD-YAP inh 86
CCN(Cc1ccccc1)S(=O)(=O)c1cc(C(=O)Nc2ccc(Oc3ccccc3)cc2)ccc1F	TEAD-YAP inh 65.8
Cc1cnc(NC(=O)c2ccccc2F)s1	TEAD-YAP inh 64
COc1cc(/C=C2/C=C(c3ccc(C)cc3)OC2=O)ccc1O	TEAD-YAP inh 64.9
CC(C)Oc1ccc(C(=O)Nc2sc3c(c2C#N)CCC3)cc1	none
Fc1cc(-c2nc(Nc3cccc(Cn4cccn4)c3)ncc2F)cc(N2CCOCC2)c1	none
Cc1c(Cl)cccc1NC(=O)CC(NCCCN(C)C)C(=O)O (stereo not drawn)	none
O=C(CSc1ccc2nnc(-c3ccc(Cl)cc3)n2n1)NCc1ccc(F)cc1	none
Cc1cc(=O)oc2cc(OCC(=O)Nc3ccc(Br)cc3)ccc12	none
Cc1cc(C)c(NC(=O)CCC(=O)O)c(Cl)c1	none
C#CCOc1ccc(/C=C2/C(=O)ON=C2C)cc1	MITF inh 58.0
CCCN(C(=O)c1coc(=O)c2ccccc12)c1cccc(Cl)c1	TEAD-YAP inh 68
O=C(Nc1ccc(-c2nc3ccccc3o2)cc1)c1cc([N+](=O)[O-])ccc1Cl	none
CCOc1cc(/C=C2/C(=O)ON=C2C)ccc1O	none
Cc1cc(I)cnc1NC(=O)c1ccccc1[N+](=O)[O-]	TEAD-YAP inh 58.4
CCCCc1ccc(N/C(N)=N/c2nc(C)cc(C)n2)cc1	TEAD-YAP inh 54.4
Cc1ccc(S(=O)(=O)/N=C2/C=C(ON=C3C=CC(=O)C=C3)C(=O)c3ccccc32)cc1	TEAD-YAP inh 45
